From PubChem BioAssay (Tox21) come the findings set out here.

Test [1] can be described thus: qHTS assay to identify small molecule agonists of the estrogen receptor alpha (ER-alpha) signaling pathway in the presence of an antagonist - cell viability counter screen (AID 1259386).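 Further: series mostly up to about 92 µM; cells exposed to compounds for 22 h at 37 °C before the viability read; nearly all actives have a fitted effect of over 30% in size.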 The procedure, abridged:
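Cytotoxicity was measured in parallel with the ERE-luciferase agonist screen, in the same wells. The cells were VM7Luc4E2, which endogenously express ER-alpha, and treatment was with compounds plus 10.0nM ICI-182,780 for 22hr.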
In general terms: In qHTS, concentration-response curves come from the screen itself.

In test [2] the target is Progesterone receptor (Homo sapiens) (UniProt P06401). The test can be described thus: qHTS assay to identify small molecule agonists of the progesterone receptor (PR) signaling pathway (AID 1346784; calls by dose curve; further: nearly all actives have a fitted effect of over 30% in size). The method, boiled down:
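The screen uses PR-UAS-bla HEK 293T cells in charcoal-stripped serum (2%). Compounds are applied for 16 hr at 37C after a 6 hr pre-incubation, and reporter activity is detected with a FRET beta-lactamase substrate after 2 hr at room temperature.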

The target is the same in test [3]. The test can be described thus: qHTS assay to identify small molecule antagonists of the progesterone receptor (PR) signaling pathway (AID 1346795; active means well fitted inhibition curve with a large enough effect in the signal ratio in the repeat runs, not every such curve was filed as active; the % refers to the signal ratio). The method, boiled down:
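After 6 hr plating at 37C in 2% stripped-serum medium, PR-UAS-bla HEK293T cells got compounds, then 1 nM R5020. Sixteen hours later, LiveBLAzer substrate was applied for 2 hr at room temperature and fluorescence was recorded.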

The nature of test [4]: qHTS assay to identify small molecule antagonists of the progesterone receptor (PR) signaling pathway - cell viability counter screen (AID 1346798). Further: series mostly up to about 92 µM; nearly all actives have a fitted effect of over 50% in size. The procedure, abridged: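 Viability was determined by ATP-based luminescence (CellTiter-Glo) in PR-UAS-bla HEK293T cells cultured in 2% charcoal-stripped serum and incubated 16 hr with compounds under R5020 stimulation.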
The nature of test [5]: qHTS assay to identify small molecule agonists of the progesterone receptor (PR) signaling pathway - cell viability counter screen (AID 1346799; calls by dose curve; further: nearly all actives have a fitted effect of over 45% in size). The method, boiled down:
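Viability was scored by ATP luminescence (CellTiter-Glo, 30 min, room temperature) in the same wells used for the reporter readout, after 16 hr compound exposure of PR-UAS-bla HEK293T cells.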

Test [6] is described as follows: qHTS assay to identify small molecule antagonists of the TGF-beta/Smad signaling pathway - cell viability counter screen (AID 1346824). Further: nearly all actives have a fitted effect of over 50% in size. The method, boiled down: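 SBE-bla HEK 293T cells, incubated overnight, then compound plus 0.25 ng/mL TGF-beta1 (stock added) for 5 hr at 37 C. Viability was read in the same wells by CellTiter-Glo luminescence after 30 min at room temperature.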

Test [7] in a line: qHTS assay to identify small molecule agonists of the TGF-beta/Smad signaling pathway - cell viability counter screen (AID 1346829). Further: top concentration of the series differs between compounds; nearly all actives have a fitted effect of over 45% in size. The method, boiled down:
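CellTiter-Glo luminescence readout; SBE-bla HEK 293T cells, overnight plating, compound 5 hr at 37 C/5% CO2, then bla substrate 2 hr RT, then CellTiter-Glo 30 min RT.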

Test [8] in a line: qHTS assay to identify small molecule agonists of the TGF-beta/Smad signaling pathway (AID 1346859; active means well fitted activation curve with a large enough effect in the signal ratio in the repeat runs, not every such curve was filed as active; the % refers to the signal ratio; further: series mostly up to about 77 µM). The procedure, abridged: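 Dual-wavelength fluorescence (460/530 nm emission) quantified beta-lactamase expression under the Smad binding element in HEK 293T cells following 5 hr compound treatment at 37 C.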
The target in test [9] is Thyrotropin-releasing hormone receptor (Homo sapiens) (UniProt P34981). The experiment in a line: qHTS assay to identify small molecule antagonists of the thyrotropin-releasing hormone receptor (TRHR) signaling pathway (AID 1346877; active means well fitted inhibition curve with a large enough effect in the repeat runs, not every such curve was filed as active; further: series mostly up to about 51 µM). The procedure, abridged:
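Antagonism is measured as suppression of the calcium response to 1 nM TRH in TRHR-HEK293 cells that have been dye-loaded for 2 h at 37 °C after overnight plating. Each compound is tested at 15 concentrations in triplicate.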

For test [10] the target is unchanged. The experiment in a line: qHTS assay to identify small molecule agonists of the thyrotropin-releasing hormone receptor (TRHR) signaling pathway (AID 1346891; calls by dose curve;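 further: HEK293 cells expressing TRHR with calcium dye readout; series mostly up to about 58 µM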). The method, boiled down:
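Kinetic fluorescence (3 min, 1 s intervals) reported intracellular calcium after compound transfer onto TRHR-Hek293 cells pre-loaded with dye for 2 h at 37 °C.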

Test [11] is described as follows: Human pregnane X receptor (PXR) small molecule agonists, qHTS cell viability counter screen (AID 1346977). Further: nearly all actives have a fitted effect of over 50% in size. Further: potency means the concentration at half of the fitted maximal effect. The method, boiled down: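 HepG2 cells stably carrying the PXR-Luc reporter are cultured with 5% charcoal-stripped FBS and treated with compounds for 24hr. CellTiter-Fluor is added at 23hr and fluorescence is read after 1hr.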
Test [12] can be described thus: Caspase-3/7 induction in HepG2 cells by small molecules, qHTS assay (AID 1346978). Further: nearly all actives have a fitted effect of over 15% in size. The method, boiled down: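 Wild-type HepG2 cells, 2,000/well, settled 5 hr at 37 C and 5% CO2, then compound-treated for 17 hr; caspase-3/7 activity read by luminescent Caspase-Glo 3/7 after 30 min at room temperature.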
The nature of test [13]: Caspase-3/7 induction in CHO-K1 cells by small molecules, qHTS cell viability counter screen (AID 1346979). Further: nearly all actives have a fitted effect of over 35% in size. Further: potency means the concentration at half of the fitted maximal effect. The procedure, abridged: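 Seeding: 1,500 CHO-K1 cells/well. Rest: 5hr, 37C. Treatment: compounds in DMSO, 16hr. Read: CellTiter-Fluor, 1hr, fluorescence.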
Test [14] is described as follows: Caspase-3/7 induction in CHO-K1 cells by small molecules, qHTS assay (AID 1346980). Further: nearly all actives have a fitted effect of over 15% in size. The procedure, abridged: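 Wild-type CHO-K1 cells exposed to compounds for 17hr at 37 C, 5% CO2. Caspase-3/7 activity then measured by Caspase-Glo 3/7 luminescence after 30min at room temperature.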
The nature of test [15]: Caspase-3/7 induction in HepG2 cells by small molecules, qHTS cell viability counter screen (AID 1346981). Further: series mostly up to about 92 µM; nearly all actives have a fitted effect of over 30% in size. The procedure, abridged: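 Cell viability is measured as a cytotoxicity counter screen alongside the Caspase-Glo 3/7 readout in identical wells. Wild-type HepG2 cells are treated with test compounds for 16 hr at 37 C before CellTiter-Fluor addition and a 1-hr incubation.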

The target of test [16] is Nuclear receptor subfamily 1 group I member 2 (Homo sapiens) (UniProt O75469). The experiment in a line: Human pregnane X receptor (PXR) small molecule agonists, qHTS assay (AID 1346982). Further: nearly all actives have a fitted effect of over 35% in size. Further: potency means the concentration at half of the fitted maximal effect. The procedure, abridged:
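Cells: HepG2 stably carrying PXR-Luc. Medium held 5% charcoal-stripped FBS. Compounds in DMSO added after 5 hr plating, incubated 24 hr, then luminescence quantified with ONE-Glo.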

For test [17], the target named is Nuclear receptor subfamily 1 group I member 2 (Rattus norvegicus) (UniProt Q9R1A7). The test can be described thus: Rat pregnane X receptor (rPXR) activation by small molecules, qHTS assay (AID 1346983). Further: nearly all actives have a fitted effect of over 20% in size. Further: potency means the concentration at half of the fitted maximal effect. The following applies: rPXR luciferase reporter cells, One-Glo luminescence, 24 h; max activation: hits give high values. The procedure, abridged:
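Cell-based rPXR activation assay: rPXR cells, 2,000 per well, rested 5hr at 37 C, then exposed to compounds in DMSO for 24 hr at 37 C. Luciferase activity read by One-Glo luminescence after 30 min at room temperature.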

Test [18] addresses Nuclear receptor subfamily 1 group I member 2 (Homo sapiens) (UniProt O75469). The experiment in a line: CYP3A4 induction through human pregnane X receptor (PXR) by small molecules, qHTS assay (AID 1346984). Further: nearly all actives have a fitted effect of over 40% in size. The method, boiled down:
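Quantitative HTS in DPX-2 cells, i.e. HepG2 transfected with PXR response element and CYP3A4-promoter luciferase. Compounds in DMSO incubated 24hr at 37C; then P450-Glo CYP3A4 substrate, 3uM final, 3hr; One-Glo luminescence.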

Test [19] deals with Thyrotropin receptor (Homo sapiens) (UniProt P16473). The experiment in a line: qHTS assay to identify small molecule antagonists of the thyroid stimulating hormone receptor (TSHR) signaling pathway (AID 1259385; calls by dose curve; further: nearly all actives have a fitted effect of over 20% in size). The procedure, abridged: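 TSHR-HEK293 cells (800/well) plated 18 h, then compounds with Ro20-1724 and TSH at 1.5 ng/mL final, 30 min at room temperature. cAMP quantified by HTRF (cAMP-d2/anti-cAMP-cryptate, 1 h); 15 concentrations in triplicate.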
Thyrotropin receptor (Homo sapiens), sequence (P16473 whole entry, looked up): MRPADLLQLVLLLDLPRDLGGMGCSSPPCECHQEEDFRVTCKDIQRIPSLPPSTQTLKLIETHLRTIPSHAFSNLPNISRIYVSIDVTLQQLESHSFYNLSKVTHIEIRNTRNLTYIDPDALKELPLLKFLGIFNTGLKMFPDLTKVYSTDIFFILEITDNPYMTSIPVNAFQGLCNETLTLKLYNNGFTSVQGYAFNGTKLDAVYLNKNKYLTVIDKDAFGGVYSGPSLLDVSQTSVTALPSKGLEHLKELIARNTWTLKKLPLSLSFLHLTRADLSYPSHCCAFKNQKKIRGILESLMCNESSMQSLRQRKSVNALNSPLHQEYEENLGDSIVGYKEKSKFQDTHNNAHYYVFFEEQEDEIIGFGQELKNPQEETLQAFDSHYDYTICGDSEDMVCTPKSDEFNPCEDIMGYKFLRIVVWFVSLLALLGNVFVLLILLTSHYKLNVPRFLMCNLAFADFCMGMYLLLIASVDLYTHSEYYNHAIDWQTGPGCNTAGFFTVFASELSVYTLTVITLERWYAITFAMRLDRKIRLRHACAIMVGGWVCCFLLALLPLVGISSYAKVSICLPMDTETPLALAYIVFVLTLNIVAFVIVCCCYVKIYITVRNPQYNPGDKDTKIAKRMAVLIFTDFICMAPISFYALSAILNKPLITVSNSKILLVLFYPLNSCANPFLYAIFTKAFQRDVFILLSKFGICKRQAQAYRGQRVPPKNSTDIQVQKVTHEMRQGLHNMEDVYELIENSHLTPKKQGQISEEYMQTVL

Unmarked numbers belong to inactive results. Records with an inconclusive call do not appear. Activity calls are given as the source filed them. Unless noted, the call rests on the fitted dose curve; in most records, active means well fitted curve in the direction sought with a large enough effect in the repeat runs; inconclusive means weak or mixed curves; inactive means no such curve, though single readings can be large; an effect the other way counts as inactive or inconclusive.
On the % scale 0 is the no-effect control and ±100 the full control effect.

Nuclear receptor subfamily 1 group I member 2 (Rattus norvegicus), sequence (Q9R1A7 whole entry, looked up): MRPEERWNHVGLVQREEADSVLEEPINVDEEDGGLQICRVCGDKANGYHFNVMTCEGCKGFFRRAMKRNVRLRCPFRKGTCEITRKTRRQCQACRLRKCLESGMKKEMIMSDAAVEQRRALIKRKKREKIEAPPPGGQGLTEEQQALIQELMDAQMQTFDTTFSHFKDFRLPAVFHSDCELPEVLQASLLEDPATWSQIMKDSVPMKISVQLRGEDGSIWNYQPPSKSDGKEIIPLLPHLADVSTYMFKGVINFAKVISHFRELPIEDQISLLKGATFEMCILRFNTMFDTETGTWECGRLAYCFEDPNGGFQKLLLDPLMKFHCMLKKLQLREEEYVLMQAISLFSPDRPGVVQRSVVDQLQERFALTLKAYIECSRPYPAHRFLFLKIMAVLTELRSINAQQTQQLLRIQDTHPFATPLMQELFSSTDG
Nuclear receptor subfamily 1 group I member 2 (Homo sapiens), sequence (O75469 whole entry, looked up): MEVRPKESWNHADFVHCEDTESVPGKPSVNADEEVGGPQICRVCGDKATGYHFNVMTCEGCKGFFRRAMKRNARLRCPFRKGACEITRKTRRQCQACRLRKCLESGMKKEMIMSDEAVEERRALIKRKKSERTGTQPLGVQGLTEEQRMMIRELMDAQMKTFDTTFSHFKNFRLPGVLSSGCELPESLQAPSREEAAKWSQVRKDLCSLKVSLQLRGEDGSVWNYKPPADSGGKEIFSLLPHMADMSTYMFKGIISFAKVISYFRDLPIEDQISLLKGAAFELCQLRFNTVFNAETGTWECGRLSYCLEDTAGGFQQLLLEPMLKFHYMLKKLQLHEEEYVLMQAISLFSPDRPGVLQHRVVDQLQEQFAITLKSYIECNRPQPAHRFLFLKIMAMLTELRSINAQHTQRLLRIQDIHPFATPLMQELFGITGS
Thyrotropin-releasing hormone receptor (Homo sapiens), sequence (P34981 whole entry, looked up): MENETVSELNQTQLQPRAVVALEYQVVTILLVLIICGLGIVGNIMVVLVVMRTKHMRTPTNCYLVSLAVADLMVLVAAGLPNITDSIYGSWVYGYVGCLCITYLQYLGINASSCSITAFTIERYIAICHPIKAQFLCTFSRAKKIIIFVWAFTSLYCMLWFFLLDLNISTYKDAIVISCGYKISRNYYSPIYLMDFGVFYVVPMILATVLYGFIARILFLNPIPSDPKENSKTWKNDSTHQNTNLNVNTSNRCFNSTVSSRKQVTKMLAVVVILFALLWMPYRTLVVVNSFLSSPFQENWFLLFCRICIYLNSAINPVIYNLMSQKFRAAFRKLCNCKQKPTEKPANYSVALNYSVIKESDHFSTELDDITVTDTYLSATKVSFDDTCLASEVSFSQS
Progesterone receptor (Homo sapiens), sequence (P06401 whole entry, looked up): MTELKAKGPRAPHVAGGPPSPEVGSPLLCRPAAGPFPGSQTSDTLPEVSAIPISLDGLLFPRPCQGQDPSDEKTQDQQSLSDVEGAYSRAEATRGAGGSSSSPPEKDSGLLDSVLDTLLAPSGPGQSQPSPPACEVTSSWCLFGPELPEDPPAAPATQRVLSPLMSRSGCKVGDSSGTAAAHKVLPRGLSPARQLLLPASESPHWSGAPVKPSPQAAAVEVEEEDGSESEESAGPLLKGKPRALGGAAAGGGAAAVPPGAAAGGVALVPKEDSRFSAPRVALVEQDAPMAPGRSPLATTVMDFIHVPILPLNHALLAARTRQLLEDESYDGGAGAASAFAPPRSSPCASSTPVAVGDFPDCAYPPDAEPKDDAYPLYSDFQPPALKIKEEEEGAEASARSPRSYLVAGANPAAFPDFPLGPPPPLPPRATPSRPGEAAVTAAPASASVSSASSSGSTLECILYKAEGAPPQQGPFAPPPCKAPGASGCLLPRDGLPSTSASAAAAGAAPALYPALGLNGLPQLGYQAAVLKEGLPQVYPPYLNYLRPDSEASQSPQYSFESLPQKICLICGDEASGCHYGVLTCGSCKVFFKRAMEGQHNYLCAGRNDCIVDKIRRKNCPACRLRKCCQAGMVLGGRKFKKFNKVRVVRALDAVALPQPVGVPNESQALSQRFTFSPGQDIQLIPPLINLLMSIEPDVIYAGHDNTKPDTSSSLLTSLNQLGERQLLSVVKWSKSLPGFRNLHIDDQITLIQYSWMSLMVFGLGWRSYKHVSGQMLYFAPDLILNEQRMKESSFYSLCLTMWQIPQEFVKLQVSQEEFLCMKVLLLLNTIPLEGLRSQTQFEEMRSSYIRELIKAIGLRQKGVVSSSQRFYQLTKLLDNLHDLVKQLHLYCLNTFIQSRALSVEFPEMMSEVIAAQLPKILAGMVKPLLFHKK

As for `CC1CCN(CCCC(=O)c2ccc(F)cc2)CC1`, the outcome in test [1], in test [6], in [7], in [8], in test [9] and in [10] was inactive. Further, the compound was called inactive in [12], in test [14] and in test [15]. In addition, the Potency entry in test [2], in [3], in test [4], in test [5], in test [11] and in test [13] was “inactive” each time. Further, the Potency entry in test [16] and in test [18] was “inactive” each time. Besides, in [17], the max activation is -4.88%.

As to `Cn1ccc2cc3c(cc21)CCN3C(=O)Nc1cccnc1`, the activity change, negative = cytotoxicity in test [1] is -5.2% [at 19 µM]; in test [4] it was -18% [at 18.9 µM]; in test [5], 0.965% [at 19 µM]; in test [7] it was -1.62% [at 15.8 µM]; in test [11] it was 0% [at 19 µM]; in test [13], 5.05% [at 19 µM]. Besides, the activity change, negative = cytotoxicity in [15] is 1.32% [at 19 µM]. The activation in [2] is 1.39% [at 19 µM]; in test [8] it was 2.76% [at 15.8 µM]; in test [10], -0.003% [at 11.8 µM]. In addition, the activity change, negative = inhibition in [3] is -0.261% [at 18.9 µM]. The viability change, negative = cytotoxic in [6] was 10.7% [at 15.8 µM]. In addition, the activity, negative = inhibition in [9] was -16.1% [at 10.5 µM]. Moreover, the caspase activation in test [12] is 0.602% [at 19 µM]. The caspase-3/7 activation in test [14] is -1.75% [at 19 µM]. The figures for the Potency in test [16] and in test [17] were 3.66 µM (active) and 12.6 µM (active), respectively. Further, the Potency entry in [18] was “inactive”.

`Cc1c(F)cc2c(=O)c(C(=O)O)cn3c2c1CCC3C` (stereo not given): the Potency entry in test [19], in test [2], in [3], in [5], in test [11] and in [13] was “inactive” in each case. Also, the Potency result in test [16] is “inactive”. The compound was called inactive in test [6], in test [7], in test [9], in test [10], in test [12] and in [14]. Besides, the call in test [15] was inactive.

For `N#CC1(O)CCCCC1`, the outcome in test [1], in [6], in test [7], in test [8], in test [12] and in test [14] was inactive. Also, the Potency result in test [2], in [3], in test [4] and in test [5] was “inactive” throughout. The Potency was 17.4 µM (active) in [11], 27.5 µM (active) in [13] and 17.4 µM (active) in [16].

As to `C=C[Si](OC)(OC)OC`, the result in [1], in test [6], in test [7], in test [8], in test [9] and in [10] was inactive. The compound was called inactive in [12], in test [14] and in [15]. Also, the Potency result in test [2], in test [3], in test [4], in test [5], in [11] and in test [13] was “inactive” each time. Moreover, in [16], the Potency result is “inactive”.

For the compound `C=C(C)C(=O)NCCCN(C)C`, the result in [1], in test [6], in test [7], in [8], in [9] and in test [10] was inactive. For the same compound, the result in [12], in test [14] and in test [15] was inactive. The Potency result in test [2], in [3], in test [4], in test [5], in [11] and in test [13] was “inactive” each time. In test [16], the Potency result is “inactive”.

On to `Nc1[nH]c(=O)ncc1F`, for which the outcome in test [1], in [6], in test [7], in [8], in test [12] and in test [14] was inactive. Further, the outcome in [15] was inactive. For the same compound, the Potency entry in test [2], in test [3], in test [4], in test [5], in test [11] and in [13] was “inactive” in each case. Moreover, the Potency result in [16] and in test [18] was “inactive” in each case. Also, the max activation in test [17] was -0.668%.

Consider `CC(=O)O[C@H](CC(=O)[O-])C[N+](C)(C)C`, for which the Potency entry in test [19], in test [3], in test [4], in test [5], in test [11] and in [13] was “inactive” each time. Further, the compound was classed as inactive in [6], in test [7], in test [8], in [9], in test [10] and in test [12]. Besides, the call in test [14] and in [15] was inactive.
